Reference: the antibiotic and cytotoxicity screens of Wong et al. (2023)
Out of some 39,000 compounds screened, about 3,300 (8.5%) were called active. This is one part of a sample in which actives are shown more often than they occur.

System: HepG2
Assay: cytotoxicity call (relative viability < 0.9)
Conditions: 10 µM

SMILES | cytotoxicity call
C[C@H]1CN([C@@H](C)CO)C(=O)c2cccc(NS(=O)(=O)c3cn(C)cn3)c2O[C@@H]1CN(C)C(=O)Nc1ccc(F)cc1 | inactive
Cc1cc(-c2ccc3ccccc3n2)nc2ccc3ccccc3c12 | inactive
COc1ccccc1C#Cc1ccc2c(c1)O[C@@H](CN(C)C(C)=O)[C@@H](C)CN([C@@H](C)CO)S2(=O)=O | inactive
C[C@@H]1CCCCO[C@@H](CN(C)Cc2ccccc2)[C@@H](C)CN([C@@H](C)CO)C(=O)c2cc(NC(=O)Nc3ccc(F)cc3)ccc2O1 | inactive
Cc1ccc(OCc2ccc(Cl)cc2)c(C(C)(C)C)c1 | inactive
COc1cccc(NC(=O)N(C)C[C@@H]2Oc3ncc(C#Cc4ccncc4)cc3C(=O)N([C@H](C)CO)C[C@H]2C)c1 | active
C[C@@H]1CN([C@@H](C)CO)C(=O)c2cccc(NS(=O)(=O)c3ccc(Cl)cc3)c2O[C@H]1CN(C)C(=O)Nc1ccc(C(F)(F)F)cc1 | inactive
C[C@H](CO)N1C[C@H](C)[C@@H](CN(C)S(=O)(=O)c2ccccc2)OCCCC[C@H](C)Oc2ccc(NC(=O)NC3CCCCC3)cc2C1=O | inactive
C#C[C@@]1(O)[C@@H](CO)O[C@@H](n2ccc(N)nc2=O)[C@@H]1O | active
C[C@H](CO)N1C[C@H](C)[C@H](CN(C)C(=O)CN2CCOCC2)Oc2cc(C#Cc3cccc(F)c3)ccc2S1(=O)=O | inactive
Cc1ccc(S(=O)(=O)Nc2ccc3c(c2)C(=O)N([C@H](C)CO)C[C@H](C)[C@@H](CN(C)S(=O)(=O)c2ccc(C)cc2)OCCCC[C@@H](C)O3)cc1 | inactive
COc1ccccc1C(=O)Nc1ccc2c(c1)C(=O)N(C)[C@@H]1CC[C@@H](CC(=O)NCCc3ccncc3)O[C@H]1CO2 | inactive
C[C@@H]1CN([C@@H](C)CO)C(=O)c2cc(NC(=O)Cc3cn(C)c4ccccc34)ccc2O[C@@H]1CN(C)Cc1ccc(-c2ccccc2)cc1 | active
COc1ccc2c3c(n(c2c1)C)[C@@H](CO)N(C[C@]13CN(Cc2ccncc2)C1)C(=O)CN1CCOCC1 | inactive
C[C@H](CO)N1C[C@H](C)[C@H](CN(C)Cc2ccccc2)Oc2ccc(NC(=O)Nc3cccc4ccccc34)cc2CC1=O | active
C[C@H](CO)N1C[C@H](C)[C@@H](CN(C)C(=O)c2ccncc2)OCCCC[C@H](C)Oc2ccc(NS(=O)(=O)c3cn(C)cn3)cc2C1=O | inactive
CC(C)CCCC(=O)N[C@@H](CCNCS(=O)(=O)O)C(=O)N[C@H](C(=O)N[C@@H](CCNCS(=O)(=O)O)C(=O)N[C@H]1CCNC(=O)[C@H]([C@@H](C)O)NC(=O)[C@H](CCNCS(=O)(=O)O)NC(=O)[C@H](CCNCS(=O)(=O)O)NC(=O)[C@H](CC(C)C)NC(=O)[C@H](CC(C)C)NC(=O)[C@H](CCNCS(=O)(=O)O)NC1=O)[C@@H](C)O | inactive
O=C(N[C@@H](c1ccccc1)c1ccc2ccccc2n1)C1CCN(CCOc2ccc(Cl)cc2)CC1 | inactive
C[C@@H]1CCCCO[C@H](CN(C)C(=O)Nc2ccc3c(c2)OCO3)[C@H](C)CN([C@H](C)CO)C(=O)c2cc(NC(=O)NC3CCCCC3)ccc2O1 | active
CO[C@H](CN(C)S(=O)(=O)c1ccc(Cl)cc1)[C@@H](C)CN([C@@H](C)CO)S(=O)(=O)c1cccc(Cl)c1 | inactive
C[C@@H]1CN([C@@H](C)CO)C(=O)c2cc(NC(=O)Cc3ccccc3)ccc2O[C@@H]1CN(C)Cc1ccc(C(F)(F)F)cc1 | inactive

SMILES | cytotoxicity call
Cc1cccnc1[C@@H](NC(=O)C1CCN(Cc2ccc(Oc3ccccc3)cc2)CC1)c1ccc(F)cc1 | inactive
C[C@H]1CN([C@@H](C)CO)C(=O)Cc2cc(NS(=O)(=O)c3ccccc3)ccc2O[C@@H]1CN(C)S(=O)(=O)c1ccc(F)cc1 | inactive
CCN1CCCC(OC(=O)C(c2ccccc2)c2ccccc2)C1.Cl (stereo not drawn) | inactive
O=C(CN1CCOCC1)N[C@H]1CC[C@H](CCn2cc(C3CCCC3)nn2)O[C@@H]1CO | inactive
COc1ccc2c3c([nH]c2c1)[C@@H](CO)N(CC1CCCCC1)C[C@]13CCN(CC1)C(=O)NC1CCCC1 | inactive
C[C@@H]1CN([C@@H](C)CO)S(=O)(=O)c2ccc(-c3ccncc3)cc2O[C@@H]1CN(C)C(=O)c1cccc(F)c1 | inactive
C[C@@H]1CCCCO[C@@H](CN(C)CC2CC2)[C@H](C)CN([C@H](C)CO)C(=O)c2cc(NC(=O)Nc3cccc4ccccc34)ccc2O1 | inactive
OC[C@H]1O[C@@H](O[C@H]2[C@H](O)[C@@H](O)[C@@H](O)O[C@@H]2CO)[C@H](O)[C@@H](O)[C@@H]1O | inactive
O=C(O)/C=C\C(=O)NCc1ccccc1 | inactive
COc1ccc(S(=O)(=O)Nc2ccc3c(c2)[C@@H]2C[C@H](CC(=O)NCC4CC4)O[C@@H](CO)[C@@H]2O3)cc1 | inactive
COc1ccc(NC(=O)Nc2ccc3c(c2)C(=O)N([C@@H](C)CO)C[C@H](C)[C@H](CN(C)Cc2ccccc2)OCCCC[C@@H](C)O3)cc1 | inactive
COc1ccc(S(=O)(=O)Nc2cccc3c2O[C@@H](CN(C)Cc2ccc(Cl)c(Cl)c2)[C@H](C)CN([C@@H](C)CO)C3=O)cc1 | inactive
CCCNC(=O)Nc1ccc2c(c1)C(=O)N(C)C[C@@H](OC)[C@@H](C)CN(C(=O)C1CCOCC1)[C@H](C)CO2 | inactive
C[C@H](CO)N1C[C@H](C)[C@@H](CN(C)C(=O)Nc2cccc3ccccc23)OCCCC[C@H](C)Oc2ccc(NS(=O)(=O)c3cn(C)cn3)cc2C1=O | inactive
O=C(C[C@H]1CC[C@@H]2[C@H](COC[C@H](O)CN2C(=O)Nc2ccc(Cl)c(Cl)c2)O1)NCc1ccncc1 | inactive
COc1ccc(CN(C)C[C@@H]2Oc3ccc(NC(=O)CCCN(C)C)cc3C(=O)N([C@@H](C)CO)C[C@H]2C)cc1 | inactive
OCCN1CCN(CCCN2c3ccccc3Sc3ccc(Cl)cc32)CC1 | active
O=c1cccn[nH]1 | inactive
COc1ccc(CN(C)C[C@H]2OCCCC[C@H](C)Oc3ccc(NS(=O)(=O)c4ccc(C)cc4)cc3C(=O)N([C@@H](C)CO)C[C@H]2C)cc1 | inactive
COc1ccc(CN(C)C[C@H]2OCCCC[C@@H](C)Oc3ccc(NC(=O)NC4CCCCC4)cc3C(=O)N([C@H](C)CO)C[C@H]2C)cc1 | active
C[C@H](CO)N1C[C@H](C)[C@H](CN(C)C(=O)Nc2ccc3c(c2)OCO3)OCCCC[C@H](C)Oc2ccc(NC(=O)c3ccncc3)cc2C1=O | inactive

SMILES | cytotoxicity call
COc1cccc(NC(=O)N(C)C[C@@H]2OCc3ccccc3-c3c(n(C)c4ccccc34)C(=O)N([C@@H](C)CO)C[C@@H]2C)c1 | inactive
CNCCCC1c2ccccc2C=Cc2ccccc21.Cl | active
COc1ccc([Si](C)(C)[C@H]2[C@H](CCn3cc([C@H](O)c4ccccc4)nn3)O[C@@]3(C(=O)N(C)c4c(Br)cc(C)cc43)[C@@H]2C)cc1 | active
CCOc1cc2ncc(C#N)c(Nc3ccc(OCc4ccccn4)c(Cl)c3)c2cc1NC(=O)/C=C/[C@H]1CCCN1C | active
COc1ccc([Si](C)(C)[C@@H]2[C@@H](CCO)O[C@]3(C(=O)N(Cc4cccc(N5C(=O)COc6ccccc65)c4)c4ccccc43)[C@H]2C)cc1 | active
C[C@@H]1CCCCO[C@H](CN(C)C(=O)Nc2ccccc2)[C@H](C)CN([C@H](C)CO)C(=O)c2cc(NC(=O)CCC(F)(F)F)ccc2O1 | inactive
CC(C)NC(=O)Nc1ccc2c(c1)CC(=O)N([C@H](C)CO)C[C@@H](C)[C@H](CN(C)Cc1ccc(C(=O)O)cc1)O2 | inactive
C[C@@H]1CN([C@@H](C)CO)C(=O)c2cc(NC(=O)Nc3ccc(F)cc3)ccc2O[C@H]1CN(C)Cc1ccc(C(F)(F)F)cc1 | active
S=C1NCN(Cc2ccncc2)CN1 | inactive
C[C@@H]1CN([C@@H](C)CO)C(=O)c2cc(NC(=O)C3CCCCC3)ccc2O[C@@H](C)CCCCO[C@@H]1CN(C)C(=O)Nc1ccc(C(F)(F)F)cc1 | inactive
O=C(O)[C@@H](O)Cc1ccc(O)c(O)c1 | inactive
CO[C@H]1O[C@H](CO)[C@@H](OC(=O)Nc2cccc(F)c2)[C@H](OC(=O)Nc2ccccc2-c2ccccc2)[C@@H]1OC(=O)Nc1ccccc1-c1ccccc1 | inactive
C[C@@H]1CN([C@@H](C)CO)C(=O)c2cc(NC(=O)Nc3ccc(F)cc3)ccc2O[C@@H](C)CCCCO[C@H]1CN(C)Cc1ccccc1 | active
Cc1noc(C)c1NC(=O)N(C)C[C@H]1Oc2ccc(NC(=O)NC(C)C)cc2C(=O)N([C@H](C)CO)C[C@H]1C | inactive
C[C@@H]1CN([C@H](C)CO)C(=O)c2cc(NC(=O)NC3CCCCC3)ccc2O[C@@H]1CN(C)C(=O)Nc1cccc2ccccc12 | inactive
COc1ccc(C(C)(C)N)cc1OC | inactive
COc1cccc(S(=O)(=O)N(C)C[C@@H]2Oc3ncc(-c4ccc(F)cc4)cc3C(=O)N([C@H](C)CO)C[C@@H]2C)c1 | inactive
CO[C@@H](CN(C)S(=O)(=O)c1cn(C)cn1)[C@@H](C)CN(C(=O)Nc1ccc(C(F)(F)F)cc1)[C@@H](C)CO | inactive
C[C@@H]1CN([C@H](C)CO)C(=O)c2cccc(NC(=O)NC3CCCCC3)c2O[C@@H]1CN(C)C(=O)Nc1ccc(C(F)(F)F)cc1 | inactive
COc1cccc(-c2ccc3c(c2)O[C@H](CN(C)Cc2cncnc2)[C@@H](C)CN([C@@H](C)CO)S3(=O)=O)c1 | inactive
COc1ccc(S(=O)(=O)N(C)C[C@H]2Oc3ccc(NC(=O)Cc4ccccc4)cc3CC(=O)N([C@@H](C)CO)C[C@@H]2C)cc1 | inactive
